# Screening results deposited in PubChem BioAssay by Center for Chemical Genomics, University of Michigan.
# This excerpt belongs to a sample that is enriched for hits.
# Dicer processing: human Dicer pre-microRNA cleavage inhibition; AID 1347074; 47,000 compounds, 6% hits; z-score at 25 µM; cat-ELCCA pre-miR-21 Dicer processing, chemiluminescence; hits give high values; in the data active = z-score above about 3, passing the limit was not always enough;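 note: higher signal means more uncleaved substrate so more Dicer inhibition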
# A number is an active result; - = inactive.
SMILES,Dicer processing
Cc1ccc(S(=O)(=O)NNC(=S)Nc2ccccc2)cc1,-
C=CCN1/C(=C/c2cccc[n+]2C)Sc2ccccc21,-
CCOC(=O)c1c(NC(=O)/C=C/C(=O)O)sc(C)c1-c1ccccc1,-
O=S(=O)(Nc1ccc(N2CCCCC2)cc1)c1cc(S(=O)(=O)c2ccccc2)cs1,5.3
Cc1cc(C)n(C(C)C(=O)Nc2ccc(Br)cc2)c(=O)n1 (stereo not given),-
CC(C)C(=O)N(c1ccc2oc(=O)sc2c1)S(=O)(=O)c1ccc(Br)cc1,-
CCOc1nc2c(c(-c3ccco3)c1C#N)Cc1ccccc1-2,-
CCCCN1C(=O)C(O)(CC(=O)c2ccccc2)c2ccccc21 (stereo not given),-
N#Cc1ccsc1NC(=O)/C=C/C(=O)O,-
CCOc1ncnc2c1nnn2Cc1ccccc1Cl,-
COC(=O)C1=C(C)NC2=C(C(=O)CC(c3ccc(OC)c(OC)c3)C2)C1c1ccc(F)cc1 (stereo not given),4.5
CN1C(=O)C(O)(CC(=O)c2ccc(C3CCCCC3)cc2)c2ccccc21 (stereo not given),-
CS(=O)(=O)Nc1nc2n(n1)C(c1ccc(F)cc1)C=C(c1ccc(Cl)cc1)N2 (stereo not given),-
COc1cccc(I(OC(C)=O)OC(C)=O)c1,-
O=C(CC1(O)C(=O)Nc2ccccc21)c1ccncc1 (stereo not given),-
COc1ccc(S(=O)(=O)Nc2ccc3oc4c(c3c2)CCCC4)cc1,-
Cc1ccc(-c2nc(NC(=O)Nc3ccc(C(F)(F)F)cc3)sc2C)cc1Cl,-
CCCCN(CCCC)CC(O)c1cc(Cl)cc2c1-c1ccc(Cl)cc1/C2=C/c1ccc(Cl)cc1 (stereo not given),-
CCN(CC)c1ncnc2ccsc12,-
CCN(CC)CCNS(=O)(=O)c1cccc2nsnc12,-
CCOc1ccc(/C(O)=C2\C(=O)C(=O)N(c3nnc(C)s3)C2c2ccc(OC)cc2)cc1 (stereo not given),-
CCn1c(/C=C/c2cccc(Br)c2)nc2ccccc2c1=O,-
CCOC(=O)CC1=NN=C(N)SC1,-
O=C(NC(=O)N(Cc1ccccc1)C1CC2CCC1C2)c1c(Cl)cccc1Cl (stereo not given),-
COC(=O)C(C)Oc1ccc2c(c1)oc(=O)c1ccccc12 (stereo not given),-
SMILES,Dicer processing
Cc1nn(C(=O)c2ccccc2)cc1-c1nsc(Nc2ccccc2)n1,-
CNS(=O)(=O)c1ccc(OC)c(-c2nnc3c4ccccc4c(C)nn23)c1,-
CCOC(=O)CSc1sc(C(=O)OCC)c(-c2ccc(Cl)cc2)c1C#N,-
COc1ccc(C(=O)CC2(O)C(=O)N(CCc3ccccc3)c3ccc(Br)cc32)cc1 (stereo not given),-
Cn1c(-c2ccc(F)cc2)cnc1NCc1ccccc1F,-
c1ccc2cc(-c3nc(-c4ccncc4)no3)ccc2c1,-
C=CCOC(=O)n1c(SC)nc2ccccc21,3.12
C/C(N)=N/C(=S)Nc1ccc(Cl)cc1,-
N=C1CC(=O)N=C2SC(C3CC3)=NN12,-
CC1CCN(CC(C)OC(=O)C2COc3ccccc3O2)CC1 (stereo not given),-
CSc1nnc2c(n1)OC(c1ccccc1OC(C)=O)N(C(C)=O)c1ccccc1-2 (stereo not given),-
CC(C)(C)NC(=NCC1CC1)NN,-
CC1CCN(C(=O)Cn2nnc3sc4c(c3c2=O)CCCC4)CC1,3.52
COc1cc(N=C(N)N=C(N)N)cc(OC)c1,-
CN1C(=O)c2cccc3cccc(c23)[S+]1c1cccc2cccc(C(=O)[O-])c12 (stereo not given),-
CCOCCOC(=O)C1=C(C)NC2=C(C(=O)CC(C)(C)C2)C1c1ccc(OC)c(OC)c1 (stereo not given),-
Cc1nn(-c2ccccc2)nc1C(=O)NC(=O)N1CC(C)OC(C)C1 (stereo not given),-
Cc1cc2oc3c(c(=O)c2cc1C)C(c1ccccc1F)N(c1nccs1)C3=O (stereo not given),-
CCCCC(=O)N(c1ccc2oc(=O)sc2c1)S(=O)(=O)c1ccc(OCC)cc1,-
c1ccc(OCc2nnc3sc(-c4ccc5c(c4)OCO5)nn23)cc1,-
O=C1CC(c2cccc(Br)c2)Nc2ccc3ccccc3c21 (stereo not given),3.4
Cc1ccc(S(=O)(=O)NNC(=S)Nc2ccc(Br)c(C)c2)cc1,-
CCOC(=O)c1c(C)nc2c(c1-c1ccc(C)cc1)C(=O)c1ccccc1-2,-
O=[N+]([O-])c1c(N2CCOCC2)n[nH]c1-c1nnco1,-
CN(C)c1ccc(/C=C/c2nc3ccccc3c(=O)[nH]2)cc1,5.5
SMILES,Dicer processing
O=C(Nc1c(C(=O)c2ccc(F)cc2)oc2ccccc12)c1ccccc1,-
COC(=O)c1scc(C)c1N/N=C/c1c(F)cccc1Cl,-
CCN1C(=O)C2(/C(=C(/O)c3ccc(OC)c(C)c3)C(=O)C(=O)N2CCCN(C)C)c2ccccc21 (stereo not given),-
COC(=O)C1=C(C)NC2=C(C(=O)CC(c3ccc(Cl)cc3)C2)C1c1ccccc1Cl (stereo not given),3.4
O=C(c1cccs1)N1CCc2ccccc2C1,3.7
CCCCOC(=O)C1=C(C)NC2=C(C(=O)CC(C)(C)C2)C1c1ccc(OC)c(OC)c1 (stereo not given),-
O=C(c1ccncc1)N(c1cc2sc(=O)oc2c2ccccc12)S(=O)(=O)c1ccc(F)cc1,-
CC(=O)Oc1cc2sc(=O)oc2c2ccccc12,-
O=C1C(/C=N/c2[nH]ncc2-c2ccccc2)=C(O)c2ccccc21,-
Cn1nc(-c2ccccc2)cc1NC(=O)Nc1ccc(OC(F)(F)F)cc1,-
COc1ccc(N(C(C)=O)C2C=CS(=O)(=O)C2)cc1 (stereo not given),-
COc1cc(CN2CCN(Cc3ccc(OC)cc3OC)CC2)cc(OC)c1,-
COC(=O)C1=NNC2C(=O)N(c3ccccc3Br)C(=O)C12 (stereo not given),-
CCCCNC(=S)NNC(=O)CNC(=O)OC(C)(C)C,-
CC1=C(C(=O)OCc2ccccc2)C(c2ccc3c(c2)OCO3)C2=C(CCCC2=O)N1 (stereo not given),-
C=CCOC(=O)C1=C(C)NC2=C(C(=O)CC(c3ccccc3)C2)C1c1ccc(O)cc1 (stereo not given),-
COc1ccc(/C(O)=C2\C(=O)C(=O)N(CCCN(C)C)C2c2ccccc2)cc1 (stereo not given),-
CC(=O)n1cc(/C=C2/N=C(c3ccccc3)OC2=O)c2ccccc21,3
CCCN1C(=O)C(=O)c2ccccc21,-
COc1nc2c(c(-c3ccc(C(F)(F)F)cc3)c1C#N)CCc1ccccc1-2,-
O=C(Cc1coc2ccc3ccccc3c12)Nc1ccc(Cl)cn1,-
C=CCOc1cccc(C2c3c(oc4ccccc4c3=O)C(=O)N2c2ccccn2)c1 (stereo not given),-
CC(C)NC(=O)C1c2ccccc2Oc2ccccc21,-
CCCCCSc1nnc(N)s1,4.6
CCOC(=O)NNc1ncccc1C(F)(F)F,-
SMILES,Dicer processing
COc1cccc2c1OC(c1ccc(F)cc1)C([N+](=O)[O-])=C2 (stereo not given),3.86
CCc1ccc(NC(=S)NNS(=O)(=O)c2ccc(C)cc2)cc1,-
O=C(CN1C(=O)c2ccccc2S1(=O)=O)Nc1ccc(OC(F)(F)F)cc1,-
COc1ccc(C2C(C#N)=C(N)Oc3c2ccc2ccccc32)cc1 (stereo not given),-
Cc1cc(C)c(C(=O)Nc2ccccc2)c(CC(C)(C)C(=O)O)c1,4.7
CN(C)c1ccc(NS(=O)(=O)c2ccc(-c3csnn3)cc2)cc1,7
N#Cc1c(F)ccc(NC(=O)Nc2ccc(Cl)cc2)c1F,-
O=C(CC1(O)C(=O)Nc2ccccc21)c1cccc2ccccc12 (stereo not given),5.2
COC(=O)c1cn(C(=O)c2cccs2)c2ccccc12,3.01
CCOC(=O)c1c(NC(=O)CC)sc2c1CCC(C(C)(C)C)C2 (stereo not given),-
CCOC(=O)C1=C(C)NC2=C(C(=O)CC(c3ccccc3)C2)C1c1cccc(O)c1 (stereo not given),-
COc1ccc(C2=NN3C(C2)c2cc(Cl)ccc2OC3c2cccnc2)cc1 (stereo not given),-
